# SMN2 splice up: qHTS Assay for Enhancers of SMN2 Splice Variant Expression; HEK293 SMN2-luciferase splicing reporter, luminescence, 30-36 h; Potency, µM (top dose mostly 46.1 µM), usual class: activators; 210,000 tested, 2.8% active; note: nearly all actives have a fitted effect of over 55% in size
#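 HEK293 cells carry an SMN2 minigene-luciferase reporter in which exon 7 inclusion puts luciferase in frame. Cells were seeded at 2000 cells/well, attached for 10-12 hours, then exposed to compounds for 30-36 hours at 37C before ONE-Glo luminescence.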
# Rab9 prom act: qHTS Assay for Rab9 Promoter Activators | Potency, µM (top dose mostly 9.22 µM), usual class: activators | Huh7 Rab9 promoter-luciferase reporter, luminescence, 24 h | 320,000 tested, 2.8% active; note: nearly all actives have a fitted effect of over 60% in size
#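 Steps: seed 1500 Huh7 Rab9-luc cells per well, rest 2 h at 37 °C; add compound in DMSO; incubate 24 h; add luciferase reagent, 10 min ambient; read luminescence.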
# KinaseGlo FLuc: Counterscreen for Luciferase (Kinase-Glo TM) Inhibition. Kinase-Glo luciferase, ATP luminescence, 8 min. Potency, µM (titrated, usually from 38.3 µM), usual class: inhibitors. 200,000 tested, 0.28% active; note: nearly all actives have a fitted effect of over 60% in size
#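 Recombinant Kinase-Glo luciferase, 10 uM ATP (linear range), luciferin; imidazole pH 7.2 / KCl / MgCl2 / Tween / BSA buffer; 8 min RT; luminescence.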
# ELG1 genotox: qHTS screen for small molecules that induce genotoxicity in human embryonic kidney (HEK293T) cells expressing luciferase-tagged ELG1; HEK293T ELG1-luciferase reporter, luminescence, 16 h; Potency, µM (top dose mostly 46 µM), most hits filed as activators; AID 504466, 2011; 330,000 tested, 1.3% active; note: nearly all actives have a fitted effect of over 60% in size
#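 HEK293T cells expressing luciferase-tagged ELG1 were exposed to compound or DMSO vehicle for 16 hr at 37 °C and 5% CO2. Luciferase activity was then measured with ONE-Glo after 30 min at room temperature.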
# FLuc counter: qHTS profiling assay for firefly luciferase inhibitor/activator using purifed enzyme and Km concentrations of substrates (counterscreen for miR-21 project) | Luciferin 4-monooxygenase (Photinus pyralis), P08659 | purified FLuc, Km substrates, luminescence inhibition | Potency, µM (series often up to 57.5 µM), usual class: inhibitors | 360,000 tested, 6.9% active; note: nearly all actives have a fitted effect of over 55% in size
# Target sequence (P08659 whole entry, looked up): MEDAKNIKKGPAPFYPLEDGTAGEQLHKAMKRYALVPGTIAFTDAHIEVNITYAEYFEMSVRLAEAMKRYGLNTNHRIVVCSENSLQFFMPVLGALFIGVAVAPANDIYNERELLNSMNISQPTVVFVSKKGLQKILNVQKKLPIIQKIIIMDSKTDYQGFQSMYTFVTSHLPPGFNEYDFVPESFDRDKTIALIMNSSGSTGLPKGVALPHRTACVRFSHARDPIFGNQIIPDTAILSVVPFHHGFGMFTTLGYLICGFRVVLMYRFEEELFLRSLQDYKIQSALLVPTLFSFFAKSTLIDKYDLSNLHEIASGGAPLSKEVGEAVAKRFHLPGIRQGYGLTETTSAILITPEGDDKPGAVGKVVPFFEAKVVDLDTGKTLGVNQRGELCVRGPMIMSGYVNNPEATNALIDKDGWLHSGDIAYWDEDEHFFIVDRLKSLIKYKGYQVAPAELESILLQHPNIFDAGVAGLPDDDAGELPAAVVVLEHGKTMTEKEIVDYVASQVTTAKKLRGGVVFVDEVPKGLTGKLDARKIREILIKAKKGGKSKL
#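 Biochemical qHTS of compounds, final roughly 60 µM downward over six points, against 10 nM purified firefly luciferase using Km concentrations of substrates (10 uM D-luciferin, 10 uM ATP) in Tris acetate pH 7.5 buffer; luminescence output.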
# NPC1 promoter act: qHTS Assay for NPC1 Promoter Activators; 320,000 tested, 2.4% active; Potency, µM (top dose mostly 9.22 µM), most hits filed as activators; Huh7 NPC1 promoter luciferase reporter, 24 h; note: nearly all actives have a fitted effect of over 60% in size
#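 Stable NPC1-promoter luciferase Huh7 line; cpd (DMSO) 24 h, 37 °C, 5% CO2; Amplite luciferase reagent 10 min RT; luminescence readout. qHTS format.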
# A number is an active result; – = inactive; ? = inconclusive; · = no result shown; [ ] = dose if it differs, or a comment. Most compounds without a hit are left out; they make up all but 7.4% or so of the library. Calls come from the whole dose curve; as a rule, active = well fitted curve in the direction sought with a large enough effect; inconclusive = small, poorly fitted or top-dose-only effect, or another doubt; inactive = no such curve, though single readings can be large; an effect the other way counts as inactive or inconclusive.
SMILES,SMN2 splice up,Rab9 prom act,KinaseGlo FLuc,ELG1 genotox,FLuc counter,NPC1 promoter act
CCOc1ccc(NC(=O)c2ccncc2)cc1,–,–,–,?,?,–
CC(C)(C)n1ncc2c(=O)n(CC(=O)NCc3ccco3)cnc21,12.6µM,3.16µM,–,?,?,3.16µM
COc1ccc(Cl)cc1-c1nc(-c2ccncc2)no1,28µM,–,–,?,–,–
O=C(Nc1sc2c(c1C(=O)O)CCC2)c1ccccc1,10µM,?,–,–,15.1µM,–
CC(C)[C@H](NC(=O)OC(C)(C)C)C(=O)N1CCC(C(=O)N[C@@H](C)C(=O)Nc2ccc(F)cc2)CC1,·,–,·,–,–,–
Cc1nn(C(=O)c2cccs2)c(N)c1-c1ccccc1,?,?,–,?,4.26µM,?
O=C(CSc1ncn[nH]1)Nc1nnc(-c2ccccc2)s1,–,?,–,?,21µM,–
COc1ccccc1NC(=O)C(C)OC(=O)CCC1CCCCC1 (stereo not drawn),·,–,·,–,–,–
CCC(=O)N(CCc1ccc(S(N)(=O)=O)cc1)C1CC(=O)N(c2ccc(OC)cc2)C1=O (stereo not drawn),·,–,–,–,–,–
COC(=O)c1c(NC(=O)CN2CCN(c3ncccn3)CC2)sc(C(N)=O)c1C,·,–,·,–,–,–
COCCCNc1oc(/C=C/c2ccccc2)nc1C#N,·,1.1µM,·,2.9µM,3.4µM,3.5µM
COc1ccc(CC(=O)NCCc2csc(-c3ccc(Cl)cc3)n2)cc1,·,·,·,·,–,·
CN(CC(=O)Nc1ccccc1Cl)C(=O)COC(=O)c1cnccn1,·,–,·,–,–,–
C=C(C)CNC(=O)c1ccc2nc(Cc3ccc(OC)cc3)oc2c1,·,2.8µM,·,?,11µM,2.2µM
CC12C=CC(=O)C=C1[C@@H](F)CC1C2C(O)CC2(C)C1CC[C@]2(O)C(=O)CO (stereo partly drawn),·,·,–,·,·,·
CC(C)C(NC(=O)c1c(F)cccc1F)C(=O)NCc1ccc(S(=O)(=O)N2CCOCC2)cc1 (stereo not drawn),·,–,·,–,–,–
O=c1c2ccccc2c(/C=N/c2nnc(Cc3ccccc3)s2)c(O)n1-c1ccc(Cl)cn1,–,–,–,–,1.9µM,–
COC(=O)C(C(=O)OC)C(Cc1cc(F)cc(F)c1F)NC=O (stereo not drawn),–,·,–,·,·,·
Cc1ccc(NC(=O)c2ccco2)c(NC(=O)c2ccc(Cl)cc2)c1,·,–,·,–,–,–
O=C1c2ccccc2COc2ccc(O)cc21,–,?,–,–,?,–
CCOC(=O)c1cnc2c(-c3ccccc3)c(C)nn2c1N,–,–,–,?,?,–
O=C(CSc1nnc(-c2ccccc2)o1)N1CCCC1,·,?,·,–,?,?
Cc1cccc(-n2c(C)cc(C=C(C#N)C#N)c2C)c1,–,–,–,–,–,–
O=C(Nc1ncc([N+](=O)[O-])s1)c1ccc2c(c1)OCO2,·,1.3µM,·,?,0.11µM,3.2µM
Cc1ccc(C(=O)Nc2ccc(O)cc2C(=O)O)cc1,–,–,–,–,10.7µM,–
SMILES,SMN2 splice up,Rab9 prom act,KinaseGlo FLuc,ELG1 genotox,FLuc counter,NPC1 promoter act
COc1ccc(OC)c(S(=O)(=O)N2Cc3ccccc3CC2C(=O)Nc2ccc(C)cc2C)c1 (stereo not drawn),–,·,·,·,–,·
Fc1ccccc1Nc1nc2ccccc2n2nnnc12,?,?,–,13µM,?,–
COc1ccc(-n2nc(C(=O)NCC(=O)O)c3ccccc3c2=O)cc1,·,–,·,–,–,–
C=CCn1c(O)c(C=Nc2ccc(CN3CCCCC3)cc2)c(=O)[nH]c1=S,·,–,·,–,–,–
C=CCn1cccc(C(=O)Nc2ccc(F)cc2)c1=O,·,–[1.84 µM],·,–,?,?
CC(C)Oc1cccc(C2NC(=O)c3ccccc3O2)c1 (stereo not drawn),·,–,·,–,17µM,–
Cc1ccc(C2CCN(C(=O)Nc3ccc(C)c(C)c3)C2)cc1 (stereo not drawn),·,·,·,·,12µM,·
O=C(O)Cc1cc(Cl)ccc1O,–[9.22 µM],·,–[7.66 µM],·,·,·
CC(C)(C)C1CCc2c(C(=O)NNC(=O)CCCC(=O)O)csc2C1 (stereo not drawn),–,–,–,–,17µM,–
COc1cc(/C=N\NC(=O)c2cccnc2)ccc1OC(=O)c1ccccc1Cl,·,–,·,–,10.7µM,–
COc1ccc([C@@H](C)NC(=O)c2ccc3oc(C(C)C)nc3c2)cc1,·,?,·,–[9.26 µM],17µM,?
CCC1CCCCN1C(=O)CSc1nnc(N)s1 (stereo not drawn),·,·,·,–,·,·
COc1ccc(C(=O)Cc2cc(OC)c(OC)cc2[N+](=O)[O-])c(OC)c1,–,–,–,–,16.9µM,–
O=S(=O)(NCCCCNS(=O)(=O)c1c(F)cccc1F)c1ccc2c(c1)OCCO2,·,–,·,–,–,–
Cc1ccc(Oc2ccc(C=O)cn2)cc1,–,–,–,–,–,–
CN1CCC(N2CCN(c3cccc(C(F)(F)F)c3)CC2)CC1,–,–,–,–,–,–
O=C(Nc1sc2c(c1C(=O)O)CCCC2)c1ccc(Cl)cc1,·,–,·,–,19µM,–
Cc1sc(NC(=S)Nc2ccc(F)cc2)c(C(N)=O)c1C,·,–,–,–,–,–
Cc1ccc(C(=O)N/N=C\c2ccccc2[N+](=O)[O-])cn1,13µM,2.8µM,–,–,12µM,3.5µM
COc1ccc(OCc2cc(C(=O)N3CCCC(CO)C3)no2)c2ccccc12 (stereo not drawn),·,4µM,·,?,8.5µM,4µM
O=[N+]([O-])c1ccccc1NC(=S)N/N=C/c1ccc(O)c(O)c1,·,?,–,3.66µM,19µM,?
O=C(c1cc(-c2ccncc2)nc2ccccc12)N1CCN(c2ncccn2)CC1,·,·,·,–,·,·
CC(C)(C)n1ncc2c(=O)n(Cc3cccc(Cl)c3Cl)cnc21,·,·,·,·,–,·
O=C(CC1CCCCC1)Nc1ccc(-c2ccc3nncn3n2)cc1,–,–,–,–,–,–
COc1cc(/C=N/Nc2ccccc2)ccc1O,·,–,·,?,15.1µM,–
COc1ccc(CCNC(=O)c2ccc3c(c2)nc2n3CCCCC2)cc1OC,·,·,·,·,–,·
Cc1cccc(-n2c3c(cc(-c4nc(-c5ccc(Cl)cc5)cs4)c2=O)C(=O)CC(C)(C)C3)c1,–,·,·,·,–,·
CCN1CCc2c(sc(-n3cccc3)c2C(C)NC(=O)Nc2cc(Cl)c(OC)cc2OC)C1 (stereo not drawn),·,·,·,·,–,·
CCc1cccc2c(C(=O)COC(=O)c3nn(C)c(=O)c4ccccc34)c[nH]c12,–,–,–,–,13µM,–
